PubChem BioAssay AID2177 (The Scripps Research Institute Molecular Screening Center, 2009)
In all, about 320,000 compounds went through this assay and about 1,200 (0.38%) were called active. Shown is part of a subset that was picked to be rich in actives. Unmarked numbers belong to inactive results.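 How the source made its calls: active means inhibition above the screen-wide mean plus 3 SD, limit set per campaign (cut at about 26% in these data); inactive means the rest.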

biological target: Acyl-protein thioesterase 2 (Homo sapiens) (UniProt O95372); assay: LYPLA2 inhibitors, primary screen, counter-screen for PME1 inhibitor project, biochemical, fluorescence polarization, FP-Rh probe ABPP (AID 2177); details: recombinant LYPLA2, FP-Rh probe fluorescence polarization; at 5.9 µM; stronger effect = higher value;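 further: 0% = LYPLA2 with DMSO and 100% = wells lacking LYPLA2 enzyme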
Sequence (O95372 whole entry, looked up): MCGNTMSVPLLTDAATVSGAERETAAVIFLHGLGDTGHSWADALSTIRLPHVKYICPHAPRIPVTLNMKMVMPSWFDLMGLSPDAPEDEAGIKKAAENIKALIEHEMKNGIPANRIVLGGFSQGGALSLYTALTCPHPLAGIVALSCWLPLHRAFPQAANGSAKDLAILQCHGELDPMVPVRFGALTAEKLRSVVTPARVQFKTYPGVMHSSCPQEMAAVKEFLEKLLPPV

Row | SMILES | inhibition
1 | CCC(C)CCN1CCN=C1N(C)C (stereo unspecified) | 8.55%
2 | COc1ccc(NC(=O)COC(=O)c2ccc(NS(=O)(=O)/C=C/c3ccccc3)cc2)cc1 | -12%
3 | O=S(=O)(Nc1ccc(Cl)cn1)c1cnc(Cl)c(Br)c1 | 2.67%
4 | COc1ccc(C(C#N)Nc2ccccc2C)cc1 (stereo unspecified) | 2.16%
5 | Cc1scc(C(=O)NNC(=S)NCC(C)C)c1C | 8.57%
6 | CC(=O)c1cc2c(cc1N)OCO2 | -2.04%
7 | Oc1c(C(c2cccs2)N2CCN(c3ccc(F)cc3)CC2)sc2ncnn12 (stereo unspecified) | -5.69%
8 | O=C(CNc1ccc(F)cc1F)NC(=O)NCc1ccco1 | -3.47%
9 | COc1ccccc1C(=O)NC(CCSC)C(=O)NNC(=O)c1ccccc1C (stereo unspecified) | -3.19%
10 | O=C(CCCC(=O)N1CCN(c2cccc(Cl)c2)CC1)c1ccccc1 | 24.1%
11 | Cc1cc(OCCCCOc2ccc(C#N)cc2)ccc1[N+](=O)[O-] | 19.5%
12 | COc1cccc(-c2nc(CS(=O)CC(=O)NCc3ccc(F)cc3)c(C)o2)c1 (stereo unspecified) | 10.6%
13 | COc1ccc(CC(=O)Nc2nc(-c3ccc(F)c(F)c3)cs2)cc1OC | -13.7%
14 | CC(=O)Nc1cccc(-c2csc(Nc3cccc(C)n3)n2)c1 | 2.92%
15 | Cc1ccccc1NC(=O)Cc1nc(COC(=O)c2cccnc2Cl)cs1 | 2.11%
16 | CCOC(=O)N1CCN(c2c(NCCN3CCN(c4ccccc4F)CC3)c(=O)c2=O)CC1 | 1.74%
17 | O=C(COc1ccc(Cl)cc1)N1CCN(S(=O)(=O)c2ccc(Cl)cc2)CC1 | -0.85%
18 | COC(=O)c1c(NC(=O)COc2ccc(Cl)cc2Cl)sc2c1CC(C)(C)NC2(C)C | 1.16%
19 | O=C(NC(Cc1ccccc1)C(=O)O)/C(=C\c1ccccc1)NC(=O)c1ccco1 (stereo unspecified) | 1.3%
20 | Cc1nc([N+](=O)[O-])cn1CC(=O)Nc1ccc2c(c1)OCO2 | 27.6% (active)
21 | Cc1sc2ncnc(N3CCC(C(=O)Nc4ccc(F)cc4Cl)CC3)c2c1C | -1.19%
22 | O=C(Nc1ccc([N+](=O)[O-])cc1)OCCc1ccccn1 | 1.34%
23 | Cc1ccc(N2CCN(c3ccc(C)cc3)C2c2ccccn2)cc1 | 3.84%

Row | SMILES | inhibition
24 | Cc1c(C)c2ccc(OCC(=O)N3CCN(c4cccc(Cl)c4)CC3)cc2oc1=O | 49.8% (active)
25 | CC(=O)c1ccc(N2CCN(C(=O)C3CCN(S(=O)(=O)c4ccc5c(c4)CC(C)N5C(=O)C4CC4)CC3)CC2)cc1 (stereo unspecified) | 75% (active)
26 | COc1ccc(C2(CNC(=O)C(c3ccccc3)c3ccccc3)CCOCC2)cc1OC | 0.76%
27 | COCCOC(=O)c1sc(=S)n(CCOC)c1N | 34.7% (active)
28 | Cc1ccc(N2CCN(/N=C/c3cccs3)CC2)cc1 | 6.07%
29 | O=C(c1ccc(F)c(S(=O)(=O)N2CCOCC2)c1)N(CCc1ccccc1)Cc1ccccc1 | 5.14%
30 | Cc1nn(-c2ccccc2)c2c1c(C)c(CCC(=O)NCC1CCCO1)c(=O)n2C (stereo unspecified) | 0.8%
31 | CCOc1ccc(N2CC(C(=O)NCCN3C(=O)S/C(=C\c4cccnc4)C3=O)CC2=O)cc1 (stereo unspecified) | 6.19%
32 | Cc1ccccc1OCC(O)CN1CCN(c2ccccn2)CC1 (stereo unspecified) | -3.92%
33 | Cc1cccc(C(=O)NC(=S)N2CCN(c3ccc([N+](=O)[O-])cc3)CC2)c1 | 0.8%
34 | COC(=O)/C(=C1\Oc2ccc(C(C)(C)C)cc2S1)C(F)(F)F | -3.77%
35 | COCCOC(=O)C1=C(C)NC(=O)NC1c1ccc(Cl)cc1 (stereo unspecified) | 3.24%
36 | COc1ccc(/C=N/NC(=O)c2ccc(Cl)cc2)cc1COC(C)=O | -4.59%
37 | O=S(=O)(Nc1ccc2[nH]ncc2c1)c1ccccc1Cl | -3.28%
38 | CCOC(=O)c1cc2cc(-c3c(C(=O)OCC)oc4cc(O)cc(O)c4c3=O)ccc2o1 | 33.9% (active)
39 | COc1ccc(N2CC(C(=O)NCCN3C(=O)S/C(=C\c4cccnc4)C3=O)CC2=O)c(OC)c1 (stereo unspecified) | 57.6% (active)
40 | O=C(COc1ccc(Cl)cc1)N1CCN(c2cccc(C(F)(F)F)c2)CC1 | 69.5% (active)
41 | C[N+]1(CC(O)COc2ccccc2)CCN(C(=O)c2ccc([N+](=O)[O-])cc2)CC1 (stereo unspecified) | -1.46%
42 | Oc1ccc(N=Cc2c(O)ccc3ccccc23)cc1 | 32.3% (active)
43 | COc1cccc(NC(=O)c2ccc(Cn3cc([N+](=O)[O-])cn3)o2)c1 | 4.62%
44 | CN(CC(=O)NCCc1ccccc1)S(=O)(=O)c1cnc[nH]1 | -2.19%
45 | O=C(Cc1ccc(-n2c(=O)[nH]c3ccccc3c2=O)cc1)N1CCN(c2cccc(Cl)c2)CC1 | 50.8% (active)
46 | COc1ccc(C(=O)OCC(=O)NC(=O)CCSc2ccccc2)cc1 | 28.6% (active)

Row | SMILES | inhibition
47 | O=c1c(-c2ccc3c(c2)OCCO3)c(C(F)(F)F)oc2cc(O)cc(O)c12 | 3.69%
48 | Cc1ccc(/C=C/C(=O)OCC(=O)Nc2cccnc2Cl)cc1 | 7.22%
49 | COc1ccc(-c2nnc(SC(C)C(=O)NC3CC3)o2)cc1 (stereo unspecified) | 1.72%
50 | O=C(CCN1CCCO1)N1CCCC(N2CCN(c3cccc(C(F)(F)F)c3)CC2)C1 (stereo unspecified) | 4.25%
51 | COc1ccc(S(=O)(=O)N2CCOCC2)cc1NC(=O)Cc1c(F)cccc1Cl | -4.41%
52 | Cc1nn(CC(=O)Nc2ccc3c(c2)OCO3)c(C)c1[N+](=O)[O-] | 3.02%
53 | O=C(Cc1ccccn1)c1ccc(O)cc1O | -2.59%
54 | O=C(c1cc(-c2ccc(Cl)cc2)on1)N1CCN(c2ccccc2)CC1 | 31.3% (active)
55 | O=C(Nc1ccc(N2CCN(C(=O)c3ccccc3)CC2)c(Cl)c1)c1cccnc1 | 27.9% (active)
56 | COC(=O)c1sc(=S)n(-c2ccc(Cl)cc2)c1C | 1.95%
57 | COCCc1nn2c(=O)cc(COC(=O)c3cc(OC)c(OC)c(OC)c3)nc2s1 | 7.86%
58 | Cc1cccc(C)c1OCC(O)CN1CCCCC1 (stereo unspecified) | -4.51%
59 | CN=C1S/C(=C\c2c(OC)cc(OC)cc2OC)C(=O)N1C | -0.06%
60 | O=C(CCCN1C(=O)C2C3C=CC(C3)C2C1=O)N1CCN(c2ccccc2)CC1 (stereo unspecified) | -3.87%
61 | COC(=O)c1cc(NC(=O)c2cccnc2)ccc1N1CCOCC1 | 2.91%
62 | O=C(COC(=O)c1cc([N+](=O)[O-])ccc1NCc1ccccc1)NC1CCCCC1 | 12%
63 | OC(COc1ccc2c(c1)CCC2)CN1CCN(c2cccc(Cl)c2)CC1 (stereo unspecified) | 20.1%
64 | COc1ccc2c(c1)C=CC1(O2)N(CCO)c2ccccc2C1(C)C (stereo unspecified) | -20.1%
65 | COC(=O)c1ccccc1NC(=O)CN(Cc1ccccc1)S(C)(=O)=O | -8.82%
66 | COc1cccc(OC)c1C(=O)NC(=S)Nc1ccc(N2CCOCC2)c(Cl)c1 | -0.51%
67 | COc1ccccc1C(=O)NC(CCSC)C(=O)N1CCN(C/C=C/c2ccccc2)CC1 (stereo unspecified) | 37.6% (active)
68 | Cc1nn2c(=O)cc(COC(=O)c3ccc(NC(=O)C(C)(C)C)cc3)nc2s1 | 31.4% (active)
69 | CCN(CC)CCNC(=O)c1sc2ncn(CC(=O)Nc3ccc(C)c(Cl)c3)c(=O)c2c1C | 32.4% (active)

Row | SMILES | inhibition
70 | CCCc1c(C(=O)Nc2ccc(F)cc2)cnn1-c1ccccc1 | -3.93%
71 | CCOCCCN(C)C1CCN(C(=O)c2oc3ccccc3c2NC(=O)COc2cccc(C)c2)CC1 | -6.18%
72 | COc1cc(S(=O)(=O)N(Cc2cccs2)C2CC2)ccc1-n1cnnn1 | 3.27%
73 | CCC(CC)COC(=O)C1=C(C)NC(=O)NC1c1ccc([N+](=O)[O-])cc1 (stereo unspecified) | 28.8% (active)
74 | CCOC(=O)N1CCN(C(=O)Cc2ccc(-n3c(=S)[nH]c4ccccc4c3=O)cc2)CC1 | 3.58%
75 | O=C(Nc1ccccc1F)c1ccc(Cn2cc(Br)cn2)cc1 | -5.94%
76 | CCOc1ccc(C(=O)NC(=S)Nc2ccc(N3CCOCC3)c(Cl)c2)cc1[N+](=O)[O-] | 26.8% (active)
77 | O=C(O)CC(Cc1ccccc1)C(=O)Nc1ccc([N+](=O)[O-])cc1 (stereo unspecified) | -0.26%
78 | O=C(N/N=C/c1cccc(OC(=O)c2ccc([N+](=O)[O-])cc2)c1)c1cccnc1 | -5.79%
79 | O=C(Cc1ccc(Br)cc1)NCCN1CCOCC1 | 4.15%
80 | CC1CC(NC(=O)/C(C#N)=C/c2ccc[nH]2)CC(C)(C)C1 (stereo unspecified) | 0.74%
81 | COc1cnn(-c2ccc([N+](=O)[O-])cc2)c(=O)c1Cl | 6.75%
82 | CCCn1c(NC(=O)C23CC4CC(CC(O)(C4)C2)C3)nc2ccccc21 | -2.06%
83 | Cc1ccc(S(=O)(=O)N(CC(=O)NCc2ccco2)c2ccccc2C)cc1 | -4.36%
84 | O=C(C(c1ccccc1)c1ccccc1)N1CCN(CC(O)COc2ccccc2)CC1 (stereo unspecified) | 1.24%
85 | Cc1cc(C)n(CC(=O)Nc2ccc([N+](=O)[O-])cc2)n1 | -3.9%
86 | CCc1ccc(C2C(C#N)=C(N)Oc3n[nH]c(CC(=O)OC)c32)cc1 (stereo unspecified) | 5.23%
87 | CCOC(=O)c1c(-c2ccccc2)oc2ccc(OCC(=O)NN)cc12 | -13%
88 | NS(=O)(=O)c1ccc(N=Nc2c(O)[nH]c3ccc(Br)cc23)cc1 | 1.06%
89 | N#CCSc1nn(-c2ccc(F)cc2)c(=S)s1 | -7.24%
90 | COc1ccccc1OCC(=O)O/N=C(\N)c1ccccn1 | -1.78%
91 | Cc1ccc(C(c2sc3nc(C)nn3c2O)N2CCN(c3ccccc3)CC2)cc1 (stereo unspecified) | 1.64%
